# Data as given in PubChem BioAssay (NCATS).
# “And” between values parts separate entries of the source, which are not always exact repeats. Identical values can stand only once. Records with an inconclusive call do not appear. A number with no mark means an inactive call. The call rests on the fitted dose curve; in most records, active means well fitted activation curve with a large enough effect in the signal ratio, with a control signal flat (not every such curve was filed as active); inconclusive means small, poorly fitted or top-dose-only effect, or effect the other way, or a change in a side signal; inactive means flat fitted curve, though single readings scatter; the % refers to the signal ratio.
# Assay: qHTS Assay for Identification of Small Molecule Agonists for Hypoxia Response Element Signaling Pathway (AID 914); further: % of control where 0% means no effect
# Settings: ME-180 (cervical carcinoma) HRE-bla reporter, beta-lactamase ratio, CoCl2, 17 h; active compounds read high
# Source text: NIH Molecular Libraries Screening Centers Network [MLSCN]
# NIH Chemical Genomics Center [NCGC]
# Hypoxia-inducible factor-1 (HIF-1) is the major hypoxia-regulated transcription factor that controls cellular responses to low oxygen concentration. HIF-1 is composed of two subunits: hypoxia responsive HIF-1 alpha and constitutively expressed HIF-1 beta, which is also known as aryl hydrocarbon receptor nuclear translocator. During hypoxic conditions, HIF-1 alpha heterodimerizes with HIF-1 beta and translocates into the nucleus where the HIF-1 complex binds to the hypoxia-response element (HRE) and activates expression of target genes such as VEGF (vascular endothelial growth factor). HIF-1 alpha protein levels are elevated in many solid tumors, including those of the cervix and brain. Within tumors, cells that are the greatest distance from blood vessels and therefore the most hypoxic express the highest levels of HIF-1 alpha. Therapeutic blockade of the HIF-1 signaling pathway in cancer cells therefore provides an attractive strategy for development of anticancer drugs.
# Using a beta-lactamase reporter-gene under control of the hypoxia response element, a cell-based assay [CellSensor(TM) HRE-bla ME-180 developed by Invitrogen Corp.] was used to measure hypoxia-induced signaling. Library compounds were measured for their ability to positively modulate the action of EC50 CoCl2 on reporter gene activity. Compounds were screened in a titration series in 1536-well format. Positive modulators were identified based on the AC50 values derived from the screening data.
# NCGC Assay Protocol Summary:
# 2500 cells/5uL in Opti-MEM medium containing 0.5% dialyzed FBS, 0.1 mM NEAA, 1 mM sodium pyruvate and 10 mM HEPES was dispensed into 1536-well plates and cells were cultured at 37 degrees Celsius overnight. Next day 23 nL of compounds or DMSO were delivered to each well using a pin tool, and 1uL of EC50 level of CoCl2, or EC100 level of CoCl2, or assay medium was added. And then the plates were incubated at 37 degrees Celsius for 17 hours. 1 uL of CCF4-dye mixture was added to each well. After incubated at room temperature for 2.5 hours the plates were measured on an EnVision plate reader at Excitation 405nm, Emission1=460nm and Emission 2=530nm. The %Activity was determined from the ratio of 460nm/530nm.
row,Compound,activation
1,O=C(O)[C@H]1C2c3ccccc3C(c3ccccc32)[C@@H]1C(=O)NCC1CC1,-0.158%
2,Nc1nnnn1CCO,12.2%
3,COc1cc(C[C@H](C)N)c(OC)cc1I,2.02% and -7.45%
4,CC(C)[C@]1(O)[C@@H](OC(=O)c2ccc[nH]2)[C@]2(O)[C@@]3(C)C[C@@]4(O)O[C@@]5([C@H](O)[C@@H](C)CC[C@]35O)[C@]2(O)[C@]41C,12.8%
5,CN(C)CS/C(N)=N/[C@H](O)C(Cl)(Cl)Cl,7.72%
6,C[C@]12CC[C@@H]3[C@H](CCC4=CC(=O)CC[C@]43C)[C@]1(O)CC[C@@]2(O)C(=O)CO,7.15%
7,Oc1ccc(CCNCc2cc3c(cc2Br)OCO3)cc1,-17.8%
8,NC(=O)CN1C[C@@H](O)CC1=O,9.85%
9,O=[N+]([O-])c1cc(-c2ccc([As](=O)(O)O)cc2)ccc1[As](=O)(O)O,1.51%
10,C[C@H](CC(C#N)(c1ccccc1)c1ccccc1)N1CCCCC1,4.33%
11,CC(=O)OC1=CC2=CC[C@H]3[C@H]4CCC(=O)[C@@]4(C)CC(=O)[C@]3(S)[C@]2(C)CC1,-4.78%
12,C[C@@H]1O[C@H](OC2[C@@H](O)[C@H](O)C(O)[C@H](O)[C@H]2O)[C@@H](N)C[C@@H]1N=C(N)C(=O)O (stereo partly specified),3.06%
13,CC(=O)O[C@H]1CC[C@@]2(C)[C@@H](CC[C@H]3[C@H]2CC(=O)[C@]2(C)[C@@H]3C[C@@H](N3CC3)[C@H]2C(C)=O)C1,5.69%
14,Cc1c([C@@H](C)[C@H]2NC[C@H](C)C[C@@H]2O)ccc2c1C[C@@H]1[C@H]2CC=C2C[C@@H](O)CC[C@@]21C,4.43%
15,Cc1nc2ccccc2cc1C[N+]12CN3CN(CN(C3)C1)C2,9.32%
16,CC(C)CNCCc1ccccn1,5.07%
17,O=[As](O)(O)c1ccc(N=Nc2ccc(O)cc2)cc1,5.33%
18,O=C(O)C(=O)Cc1ccc2c(c1)OCO2,-7.84%
19,COc1cc2c(cc1OC)[C@@]13CCN4C=C5CCO[C@H]6CC(=O)N2[C@@H]1[C@@H]6[C@H]5C[C@H]43,-4.7%
20,NCCP(=O)(O)O,0.635%
21,N[C@H](Cn1ccc(=O)[nH]c1=O)C(=O)O,10.5%
